Assay results reported in PubChem BioAssay (EPA / NIEHS).
Inconclusive results are not listed. Calls of active or inactive are those of the source. How the source made its calls, unless noted: active means hit-call score of the fitted dose curve at least 0.9, where 1 is the maximum; inactive means score below 0.9.

Legend:
[1] = CCTE_Shafer_MEA_acute_spike_number: CCTE's Neural Acute Assay for Total Number of Spikes, Shafer Lab (AID 2284008);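 on AC50: curve fitted for decrease in spike count so AC50 reflects inhibitors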
Procedure, shortened: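 Total spike count from 40 min recordings before and during compound exposure (0.03-40 uM), given as per-well percent change. Cortical cultures from rat, DIV 13 or 15, 37 C; adaptive detection threshold 8x rms noise.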

[2] = CCTE_Shafer_MEA_acute_firing_rate_mean: CCTE's Neural Acute Assay for Mean Firing Rate, Shafer Lab (AID 2284009);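 further: analyzed for loss of signal so actives lower firing rate relative to DMSO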
Procedure, shortened: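 Rat cortical neuron cultures matured to DIV 13 or 15, equilibrated 20 min at 37 C, then recorded 40 min for baseline. Compound (0.03-40 uM) added and a further 40 min recorded; percent change in mean firing rate calculated per well.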

[3] = CCTE_Harrill_HTTr_Viability_MCF7: CCTE's 6-hour Cell Viability Assessment for the High-Throughput Transcriptomics (HTTr) Platform, in MCF-7 cells cultured in DMEM + 10% fetal bovine serum, Harrill Lab (AID 2284010)
Procedure, shortened: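 Propidium iodide exclusion, imaged by high-content analysis, gauged viability after a six-hour exposure across eight concentrations. Cells were MCF-7 grown in DMEM with 10% fetal bovine serum; fits run in both directions against DMSO.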

[4] = CCTE_Harrill_HTTr_Apoptosis_MCF7: CCTE's 6-hour Apoptosis Assessment for the High-Throughput Transcriptomics (HTTr) Platform, in MCF-7 cells cultured in DMEM + 10% fetal bovine serum, Harrill Lab (AID 2284011)
Procedure, shortened: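 High-content imaging of CellEvent Caspase 3/7 Green signal follows a six-hour exposure, with eight concentrations per chemical. MCF-7 cells grown in DMEM plus 10% fetal bovine serum; activity fitted in both directions against DMSO.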

[5] = CCTE_Harrill_HTTr_CellCount_MCF7: CCTE's Cell Proliferation Assessment for the High-Throughput Transcriptomics (HTTr) Platform, Harrill Lab (AID 2284012; active means hit-call score of the fitted dose curve at least 0.9, where 1 is the maximum;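 further: cells exposed to compound for six hours; intended direction is loss of nuclei count meaning fewer cells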)
Procedure, shortened: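 Cell count from high-content imaging of Hoechst-labeled nuclei serves as viability/growth readout. Chemicals were applied to MCF-7 cells in eight concentrations for six hours, with fitting in both directions relative to DMSO.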

[6] = CCTE_Shafer_MEA_acute_burst_number: CCTE's Neural Acute Assay for Single-Electrode Bursts, Shafer Lab (AID 2284013)
Procedure, shortened: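 Percent change in single-electrode burst number per well, from 40-min recordings taken before and after adding compound (0.03-40 uM) to primary rat cortical neurons on MEA plates at DIV 13 or 15, 37 C.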

[7] = CCTE_Shafer_MEA_acute_burst_duration_mean: CCTE's Neural Acute Assay for Mean Burst Duration, Shafer Lab (AID 2284014);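 further: hits are decreases in mean burst duration relative to DMSO controls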
Procedure, shortened: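 Rat cortical cultures, DIV 13/15; 40 min baseline, then 40 min with compound (0.03-40 uM), 37 C. Spikes: 300-5000 Hz band-pass, 8x rms threshold. Read-out: % change in mean single-electrode burst duration, DMSO-referenced, loss direction.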

[8] = CCTE_Shafer_MEA_acute_interburst_interval_mean: CCTE's Neural Acute Assay for Mean Interburst Interval, Shafer Lab (AID 2284016);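 further: percent change of mean interburst interval versus each well's own pre-dose baseline; curves fitted for decrease in interburst interval relative to DMSO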
Procedure, shortened: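 MEA recording of spontaneous network bursting in primary rat cortical cultures; mean interburst interval was compared before and after a 40-min compound exposure (0.03-40 uM) and expressed as percent change, relative to DMSO.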

[9] = CCTE_Shafer_MEA_acute_burst_percentage_mean: CCTE's Neural Acute Assay for Percentage of Spikes in a Burst, Shafer Lab (AID 2284017);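 on AC50: curve fitted for loss of signal so potency reflects decreased burst percentage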
Procedure, shortened: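 Compounds were tested at 0.03-40 uM on primary rat cortical neuron networks grown over microelectrodes, with at least three wells per compound. Spontaneous firing was recorded for 40 min before and 40 min after dosing, and the change in burst percentage was computed per well.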

[10] = CCTE_Shafer_MEA_acute_burst_percentage_std: CCTE's Neural Acute Assay for Standard Deviation of Burst Percentage, Shafer Lab (AID 2284018);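 further: fitted in the negative direction so actives lower burst percentage SD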
Procedure, shortened: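 Rat primary cortical neurons on 48-well MEAs, DIV 13 or 15, 37 C. 40-min baseline then 40-min recording with compound (0.03-40 uM); well-level SD of per-electrode burst spike percentage, expressed as percent change from baseline.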

[11] = CCTE_Shafer_MEA_acute_per_network_burst_spike_number_mean: CCTE's Neural Acute Assay for Average Number of Spikes in a Network Burst, Shafer Lab (AID 2284019);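 on AC50: curve fitted for loss of signal so actives reduce spikes per network burst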
Procedure, shortened: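 Rat cortical cultures, DIV 13/15; spike threshold 8x rms noise, 300-5000 Hz band-pass, 12.5 kHz sampling; wells need >/= 10 active electrodes. Compound 0.03-40 uM, 40 min, 37 C; % change vs own baseline, DMSO negative control.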

[12] = CCTE_Shafer_MEA_acute_per_network_burst_spike_number_std: CCTE's Neural Acute Assay for Standard Deviation of Number of Spikes in a Network Burst, Shafer Lab (AID 2284020);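 further: fitted for decrease in spike-number SD versus DMSO so actives lower it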
Procedure, shortened: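 Rat cortical cultures, DIV 13/15, 37 C; 20-min stabilisation, 40-min baseline, compound 0.03-40 uM, 40-min re-record. Spikes detected at 8x rms noise (300-5000 Hz band-pass). Readout: % change from baseline in per-burst spike-number SD.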

[13] = CCTE_Shafer_MEA_acute_cross_correlation_area: CCTE's Neural Acute Assay for Area of Cross Correlation, Shafer Lab (AID 2284024);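 further: area under pooled inter-electrode spike cross-correlation near zero lag as percent change from own baseline; curves fitted for loss of cross-correlation area so actives lower synchrony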
Procedure, shortened: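 Percent change in well-wide cross-correlation area (window around zero lag) between 40 min baseline and 40 min post-compound recordings, 37 C; rat cortical cultures on MEA at DIV 13 or 15, dosed 0.03-40 uM, wells needing >/= 10 active electrodes.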

[14] = CCTE_Shafer_MEA_acute_cross_correlation_HWHM: CCTE's Neural Acute Assay for Cross Correlation at Half Width at Half Maximum, Shafer Lab (AID 2284026);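 further: percent change per well from pre-dose baseline in spike cross-correlogram half width; hits are a decrease in cross-correlogram half width relative to DMSO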
Procedure, shortened: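 Per-well percent change in cross-correlogram half width at half maximum, derived from 40-min recordings before and after compound (0.03-40 uM) at 37 C. Cultures were rat cortical neurons, DIV 13 or 15, with adaptive spike detection at 8x rms.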

[15] = biological target: Estrogen receptor (Homo sapiens) (UniProt P03372); assay: CCTE_Deisenroth_AIME_96WELL_LUC_Active: CCTE's 96-well Estrogen Receptor Transactivation Assay with AIME metabolic competence (ERTA luciferase; metabolism positive), Deisenroth Lab (AID 2284023; active means hit-call score of the fitted dose curve at least 0.9, where 1 is the maximum)
Sequence of Estrogen receptor (Homo sapiens) (P03372 whole entry, looked up): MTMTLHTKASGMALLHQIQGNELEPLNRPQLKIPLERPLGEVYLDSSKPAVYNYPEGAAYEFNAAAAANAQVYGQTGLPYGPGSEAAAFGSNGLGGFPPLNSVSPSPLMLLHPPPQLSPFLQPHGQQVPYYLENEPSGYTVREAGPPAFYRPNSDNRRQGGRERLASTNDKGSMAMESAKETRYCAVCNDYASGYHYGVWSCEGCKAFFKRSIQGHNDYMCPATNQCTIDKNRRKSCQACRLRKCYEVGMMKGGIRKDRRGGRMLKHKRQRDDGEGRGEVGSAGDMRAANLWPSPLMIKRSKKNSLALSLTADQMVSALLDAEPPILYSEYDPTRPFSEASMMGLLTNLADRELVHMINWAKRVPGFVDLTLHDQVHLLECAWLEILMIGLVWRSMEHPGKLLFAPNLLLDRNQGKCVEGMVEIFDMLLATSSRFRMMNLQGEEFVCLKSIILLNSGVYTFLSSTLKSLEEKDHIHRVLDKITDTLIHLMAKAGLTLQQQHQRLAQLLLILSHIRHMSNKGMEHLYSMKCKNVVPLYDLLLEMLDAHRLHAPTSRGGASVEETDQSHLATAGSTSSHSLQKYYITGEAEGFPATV
Procedure, shortened: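 Metabolism-positive mode: induced rat hepatic S9 in alginate microspheres conditions test solutions (0.002 - 200 uM, 10 points) for 2 hours. VM7Luc4E2 ER luciferase reporter cells then exposed 24 h; positive-direction fit against 17beta-estradiol, n=4 typical.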

[16] = biological target: Estrogen receptor (Homo sapiens) (UniProt P03372); assay: CCTE_Deisenroth_AIME_96WELL_LUC_Inactive: CCTE's 96-well Estrogen Receptor Transactivation Assay without AIME metabolic competence (ERTA luciferase; metabolism negative), Deisenroth Lab (AID 2284025; active means hit-call score of the fitted dose curve at least 0.9, where 1 is the maximum)
Procedure, shortened: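 Metabolism-negative arm: chemicals (0.002–200 uM, 10 points) incubated 2 h with alginate-water microspheres, then medium moved onto VM7Luc4E2 cells for 24 h luciferase read-out. Positive direction vs 17beta-estradiol; n≥4 experiments.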

Measured: AC50

CCOP(=S)(OCC)SCn1c(=O)oc2cc(Cl)ccc21
active: [7] 20 µM | [8] 30.2 µM | [9] 32.3 µM
not listed: [15] | [16]
inactive: all other assays above

C=CC1(C)OC(=O)N(c2cc(Cl)cc(Cl)c2)C1=O (centres undefined)
inactive: [3] | [4] | [5]

CCCCC(CC)COC(=O)c1ccccc1C(=O)OCC(CC)CCCC (centres undefined)
inactive: [3] | [4] | [5] | [15] | [16]

Cc1c(F)c(F)c(COC(=O)C2C(/C=C(\Cl)C(F)(F)F)C2(C)C)c(F)c1F (centres undefined)
active: [1] 567 nM | [2] 581 nM | [6] 226 nM | [9] 0.24 µM | [11] 0.0326 µM | [12] 0.0979 µM | [13] 95.3 nM | [14] 28.1 µM
inactive: [3] | [4] | [5] | [7] | [8] | [10]

CNC(=S)S
inactive: [3] | [4] | [5]

CC(Oc1ccc(Cl)cc1Cl)C(=O)O (centres undefined)
not listed: [5] | [15] | [16]
inactive: all other assays above

O=C(O)c1nc(Cl)ccc1Cl
not listed: [5] | [15] | [16]
inactive: all other assays above

CCNc1nc(Cl)nc(NCC)n1
inactive: [3] | [4] | [5]

CS/C(C)=N/OC(=O)N(C)SN(C)C(=O)O/N=C(\C)SC
active: [8] 29.7 µM | [9] 25.5 µM | [11] 20 µM | [12] 25.3 µM
not listed: [15] | [16]
inactive: all other assays above

CC(C)C1(C)N=C(c2nc3ccccc3cc2C(=O)O)NC1=O (centres undefined)
inactive: [3] | [4]

CCOC(=O)CC(SP(=S)(OC)OC)C(=O)OCC (centres undefined)
inactive: [3] | [4] | [5]

COC(=O)c1ccccc1C(=O)OC
inactive: [3] | [4]

CNC(=O)ON=CC(C)(C)SC
not listed: [5] | [15] | [16]
inactive: all other assays above

CCOc1cc(Oc2ccc(C(F)(F)F)cc2Cl)ccc1[N+](=O)[O-]
inactive: [3] | [4] | [5]

CCOC(=O)C(Cl)Cc1cc(-n2nc(C)n(C(F)F)c2=O)c(F)cc1Cl (centres undefined)
inactive: [3] | [4] | [5]

Fc1ccc(Oc2ccnc3cc(Cl)cc(Cl)c23)cc1
not listed: [5] | [15] | [16]
inactive: all other assays above

CCCCOC(=O)c1ccccc1C(=O)OCCCC
inactive: [3] | [4] | [15]
active: [16] 34.1 µM

COC(=O)C(C)Oc1ccc(Oc2ccc(Cl)cc2Cl)cc1 (centres undefined)
active: [9] 20 µM | [14] 11.7 µM
not listed: [15] | [16]
inactive: all other assays above
